Records with an inconclusive call do not appear. Active and inactive are the calls of the source. Calls follow the shape of the dose curve; as a rule, active = well fitted cell-killing curve with a large enough effect; inconclusive = small, poorly fitted or top-dose-only effect, or effect the other way; inactive = no such curve, though single readings can be large or run the other way.
Potency is read from the fitted curve at half-maximal effect.

This experiment in a line: Quantitative High-Throughput drug screen in 47 multiple myeloma cell lines against the NCATS MIPE library collection: SKMM1_PLB cell viability assay (AID 1919863). Also: nearly all actives have a fitted effect of over 35% in size. As to viability: series mostly up to about 46 µM. As to conditions: SKMM1 myeloma viability, CellTiter-Glo ATP, 48 h; viability: active compounds read low. The text has this:
PI: Beverly A. Mock Ph.D.
Laboratory of Cancer Biology and Genetics,
Center for Cancer Research, National Cancer Institute,
National Institute of Health, Bethesda, Maryland
Drug resistance and disease progression are common in multiple myeloma (MM) patients, underscoring the need for new therapeutic combinations. […] We hypothesized that effective combinations would reduce MYC expression and enhance p16 activity. […] These preclinical data identify potentially useful drug combinations for evaluation in drug-resistant MM and reveal potential mechanisms of combined drug sensitivity.
Described herein is the primary MIPE qHTS used to cherrypick compounds. Validated compounds were then further tested for potential synergistic activiy.
[1] Peat TJ, Gaikwad SM, Dubois W, Gyabaah-Kessie N, Zhang S, Gorjifard S, Phyo Z, Andres M, Hughitt VK, Simpson RM, Miller MA, Girvin AT, Taylor A, Williams D, D'Antonio N, Zhang Y, Rajagopalan A, Flietner E, Wilson K, Zhang X, Shinn P, Klumpp-Thomas C, McKnight C, Itkin Z, Chen L, Kazandijian D, Zhang J, Michalowski AM, Simmons JK, Keats J, Thomas CJ, Mock BA. Drug combinations identified by high-throughput screening promote cell cycle transition and upregulate Smad pathways in myeloma. Cancer Lett. 2023 Aug 1;568:216284. doi: 10.1016/j.canlet.2023.216284. Epub 2023 Jun 24. PMID: 37356470; PMCID: PMC10408729.
SEQUENCE No. (e.g., 1, 2, 3, etc.); […] (e.g., Cells, Incubation, Reagent, etc.); VALUE and DESCRIPTION.
1; Cells; 5 uL; white, solid bottom 1536-well Greiner assay plate.
2; Compounds; 23 nL; Kalypsis pin tool (Wako USA) equipped with a 1536-well pin head to transfer to the assay plates.
3; Incubation; 48 hours; 37C incubation.
4; Reagent;5uL; CellTiter Glo (Promega).
5; Detector; 425V; Luminescence; Viewlux PerkinElmer.
NOTES (numbers refer to Sequence numbers above)
1. The cell-based screening methods employed in this study were like those previously published. Briefly, the corresponding myeloma cell lines were screened in 1,536-well plates with 500 cells, 5-uL per well for inhibition of cell viability (assessed by measuring ATP levels with CellTiterGlo).
2. NCATS MIPE 4.0 library of approved and investigational drugs were added using the Kalypsis pin tool. Wells treated with DMSO only for 100% viability and media only for 0% viability were used as controls.
3. The assay plates were covered and incubated for 48 hours in a 37C, 5% CO2 incubator with controlled humidity.
4. After 48 hours, CellTilter-GloTM luminescent substrate mix (Promega) reagent was added to the assay plate and plates we incubated for 5 min at room temperature.
5. Signal was measured as median relative luminescence units on a ViewLux (PerkinElmer) multiplate reader.
[1] Heske CM, Davis MI, Baumgart JT, Wilson K, Gormally MV, Chen L, Zhang X, Ceribelli M, Duveau DY, Guha R, Ferrer M, Arnaldez FI, Ji J, Tran HL, Zhang Y, Mendoza A, Helman LJ, Thomas CJ. Matrix Screen Identifies Synergistic Combination of PARP Inhibitors and Nicotinamide Phosphoribosyltransferase (NAMPT) Inhibitors in Ewing Sarcoma. Clin Cancer Res. 2017 Dec 1;23(23):7301-7311. doi: 10.1158/1078-0432.CCR-17-1121. Epub 2017 Sep 12. PMID: 28899971; PMCID: PMC6636827.
In general terms: Cellular ATP, detected with luciferase, serves as a proxy for viable cell number.
In the case of `NC(=O)Nc1cc(-c2ccc(CN3CCOCC3)cc2)sc1C(N)=O`, the Potency is 18700 nM (active). The term viability denotes a read-out of living cells in per cent, often relative to untreated cells. Consider `COc1ccc(C(C)=O)c(O)c1`, for which the viability is 112% (inactive). As to `O=C(O)C[C@H](O)C[C@H](O)C=Cc1c(C2CC2)nc2ccccc2c1-c1ccc(F)cc1`, the Potency is 11800 nM (active). The same measure, in the same setting: to `O=C(C=Cc1ccc(CN(CCO)CCc2c[nH]c3ccccc23)cc1)NO` belongs 187 nM (active). On to `CC(=O)OCC(=O)[C@@]12N=C(C)O[C@H]1C[C@H]1[C@@H]3CCC4=CC(=O)C=C[C@]4(C)[C@@H]3[C@@H](O)C[C@@]12C`, for which the viability was 135% (inactive). For the compound `CN(C)CC(=O)N1CCC(c2ccc(NC(=O)c3ncc(C#N)[nH]3)c(C3=CCCCC3)c2)CC1`, the viability was 127% (inactive).

As to `Cn1cc(C[C@@H](N)C(=O)O)c2ccccc21`, the Potency is 7240 nM (active). Still for that read-out and setting: the same measure for `CCS(=O)(=O)Nc1ccc2[nH]c(O)c(C(=Nc3ccc(CN4CCCCC4)cc3)c3ccccc3)c2c1`: 5900 nM (active); for `CCc1c(O)cc(O)c(C(=O)c2ccc(OCCN3CCOCC3)c(OC)c2)c1CC(=O)N(CCOC)CCOC`: 1320 nM (active). Same read-out and setting: the same measure for `CS[C@H]1SC[C@@H]2C(=O)N(C)[C@H](C(C)C)C(=O)OC[C@H](NC(=O)c3cnc4ccccc4n3)C(=O)N[C@H](C)C(=O)N(C)[C@@H]1C(=O)N(C)[C@H](C(C)C)C(=O)OC[C@H](NC(=O)c1cnc3ccccc3n1)C(=O)N[C@H](C)C(=O)N2C`: 9.3 nM (active); for `NC(=O)Nc1sc(-c2ccc(F)cc2)cc1C(N)=O`: 11800 nM (active). Turning to `OC[C@H]1OC(O)C[C@@H](O)[C@H]1O` (stereo not given in full), the viability is 120% (inactive). As to `Oc1ccc(-c2ccc(-c3cc(Nc4cccc(CNC5CC5)c4)n[nH]3)cc2)c(O)c1`, the Potency was 5260 nM (active).

As to `CCc1nc(-c2cccc(C)c2)c(-c2ccnc(NC(=O)c3ccccc3)c2)s1`, the Potency is 7430 nM (active).

`COc1ccnc2[nH]cc(C(=O)C(=O)N3CCN(C(=O)c4ccccc4)C[C@@H]3C)c12`: the viability was 120% (inactive).

On to `CCN(CC)CCCCNc1ncc2c(n1)N(C)C(=O)N(c1c(Cl)c(OC)cc(OC)c1Cl)C2`, for which the Potency was 14800 nM (active). The same measure, in the same setting: the same measure for `CC[C@@]1([C@@H]2O[C@@H]([C@H]3O[C@@](O)(CO)[C@H](C)C[C@H]3C)C[C@H]2C)CC[C@H]([C@]2(C)CC[C@]3(C[C@H](O)[C@@H](C)[C@@H]([C@@H](C)[C@@H](OC)[C@H](C)C(=O)O)O3)O2)O1`: 323 nM (active). The same measure, in the same setting: to `C=CC(=O)Nc1cccc(Nc2nc(NC3CCC(N(C)C)CC3)nc3c2ncn3C(C)C)c1` (stereo not given) belongs 935 nM (active); to `CC(C)N1[N]C(=C2C=c3cc(O)ccc3=N2)c2c(N)ncnc21`, 118 nM (active). Turning to `CCCCC(=O)O[C@]1(C(=O)CO)[C@@H](C)C[C@H]2[C@@H]3CCC4=CC(=O)C=C[C@]4(C)[C@@]3(F)[C@@H](O)C[C@@]21C`, the viability is 122% (inactive). On to `COc1cc2c(cc1O)CCC1C2CC[C@@]2(C)C1CC[C@@H]2O` (stereo not given in full), for which the Potency is 833 nM (active). On to `CC(Oc1ccc(O)cc1)(P(=O)(O)O)P(=O)(O)O`, for which the viability was 108% (inactive).

`CC(=O)ON=C1C(c2c(O)[nH]c3cc(Br)ccc23)=Nc2ccccc21`: the Potency was 18700 nM (active). Still for that read-out and setting: to `C[C@H](NCc1ccc2c(c1)nc(NC(=O)c1ccc(-c3cn[nH]c3)s1)n2CCc1ccccc1)C(C)(C)C` belongs 2960 nM (active); to `CC(C)[C@H](CO)Nc1nc(Nc2cccc(Cl)c2)c2ncn(C(C)C)c2n1`, 20900 nM (active); to `COc1ccc(C=Cc2cc(OC)c(OC)c(OC)c2)cc1NC(=O)[C@H](N)CO`, 5.9 nM (active). Consider `CCN(CC)Cc1ccc2cc(COC(=O)Nc3ccc(C(=O)NO)cc3)ccc2c1`, for which the Potency is 935 nM (active). Regarding `CC(=O)O[C@H]1C[C@@H]2CC[C@H]3[C@H]4C[C@H]([N+]5(C)CCCCC5)[C@@H](OC(C)=O)[C@@]4(C)CC[C@@H]3[C@@]2(C)C[C@H]1[N+]1(C)CCCCC1`, the viability was 128% (inactive). Same read-out and setting: to `COc1ccc(CCC(=O)c2c(O)cc(O[C@@H]3O[C@H](CO)[C@@H](O)[C@H](O)[C@@H]3O[C@@H]3O[C@@H](C)[C@H](O)[C@@H](O)[C@@H]3O)cc2O)cc1O` belongs 101% (inactive). As for `CCCCCCCCc1ccc(CCC(N)(CO)CO)cc1`, the Potency was 23500 nM (active). On the same count and under the same terms, to `C#C[C@]1(O)CC[C@@H]2[C@@H]3CCc4cc(O)ccc4[C@H]3CC[C@@]21C` belongs 14800 nM (active); to `COc1ccc2c(c1OC)C(=O)OC2[C@H]1c2c(cc3c(c2OC)OCO3)CCN1C` (stereo not given in full), 23.5 nM (active). In the case of `C=C[C@@H]1CN2CCC1C[C@H]2[C@H](O)c1ccnc2ccc(OC)cc12` (stereo not given in full), the viability was 93.1% (inactive). As for `O=C(C=CC#Cc1cccc(NS(=O)(=O)c2ccccc2)c1)NO`, the Potency was 2350 nM (active).

Regarding `NS(=O)(=O)OC[C@@H]1C[C@@H](n2ccc3c(N[C@H]4CCc5ccccc54)ncnc32)C[C@H]1O`, the Potency is 1050 nM (active). Same read-out and setting: the same measure for `N#CNC(=NCCCCCCOc1ccc(Cl)cc1)Nc1ccncc1`: 16.6 nM (active). Same read-out and setting: to `CN(C)CCN1C(=O)c2cccc3cc(N)cc(c23)C1=O` belongs 18700 nM (active); to `CCCCCN=C(N)NN=Cc1c[nH]c2ccc(OC)cc12`, 296 nM (active). Turning to `C[C@H]1O[C@H](O[C@H]2[C@H](O)[C@@H](O)[C@@H](O[C@H]3[C@H](O)[C@@H](O)C(O)O[C@H]3CO)O[C@H]2CO)[C@H](O)[C@@H](O)[C@H]1N[C@H]1C=C(CO)[C@@H](O)[C@H](O)[C@@H]1O` (stereo not given in full), the viability was 131% (inactive). Take `CC(=O)OCC(=O)[C@@]1(O)CC[C@H]2[C@@H]3CCC4=CC(=O)CC[C@]4(C)[C@@H]3C(=O)C[C@@]21C`: the viability was 120% (inactive).

The values are drawn from PubChem BioAssay (NCATS).
